This is a sample that favours compounds with a hit; in the whole collection about 19% have one here.
TDP1 cell noCPT = qHTS for Inhibitors of human tyrosyl-DNA phosphodiesterase 1 (TDP1): qHTS in cells in absence of CPT | DT40 Tdp1-/- hTDP1 cells, no CPT, ATP luminescence, 48 h | Potency, µM (top dose mostly 46.2 µM), for inactives: at the top dose activity change, negative = growth inhibition, actives largely listed as inhibitors | 420,000 compounds, 15% hits | AID 686978, 2013; also: potency is read from the fitted curve at half-maximal effect; % is scaled to controls: 0 for no effect and ±100 for the full control effect; nearly all actives have a fitted effect of over 55% in size
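Chicken DT40 Tdp1-/- cells complemented with human TDP1, screened without camptothecin (DMSO vehicle only), 400 cells/well. Compounds pin-transferred, cells incubated at 37 °C for at least 48 hr. Growth read as ATP-dependent luminescence (CellTiter-Glo, 30 min at RT).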
TDP1 cell CPT = growth inhibition of DT40 Tdp1-/-;hTDP1 cells with camptothecin (screen for TDP1 inhibitors) | chicken DT40 Tdp1-/-;hTDP1 cells + 20 nM CPT, ATP luminescence, 48 h | Potency, µM (highest dose often 46.2 µM), without a hit: at the highest dose activity change, negative = growth inhibition, most hits filed as inhibitors | 420,000 compounds, 12% hits; also: potency is read from the fitted curve at half-maximal effect; % is scaled to controls: 0 for no effect and ±100 for the full control effect; nearly all actives have a fitted effect of over 55% in size
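Chicken DT40 Tdp1-/- cells stably complemented with human TDP1 were seeded at 400 cells/well in medium containing 20 nM camptothecin, exposed to pin-transferred compounds, and grown at 37 °C for at least 48 hr. Viability was read as ATP luminescence.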
IL-1B inflam inh = inflammasome signaling inhibition, IL-1 beta readout. THP-1 LPS/ATP IL-1B secretion, AlphaLISA, 16 h; stronger effect = lower value. activity change, % at 57.5 µM. 360,000 compounds, 4.7% hits. AID 743279; in the data active = activity change below about -50%; inconclusive = mostly about -30% to -49%; also: % is scaled to controls: 0 for no effect and ±100 for the full control effect
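THP-1 cells pretreated 1 hr with compounds (up to 57.5 uM final), then stimulated with LPS (250 ng/mL final) plus ATP (1.25 mM final); secreted IL-1B measured by AlphaLISA after 16 hr, decreased signal indicating inhibition.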
TGFb inhibitor = inhibitors of TGF-b signaling; HepG2 CAGA-GFP TGF-b/SMAD3 reporter, GFP fluorescence, 18 h; TGF-beta stimulated, 500 pg/mL final; Potency, µM (doses to about 46.1 µM), without a hit: at the highest dose activity, negative = inhibition, most hits filed as inhibitors; 410,000 compounds, 1.2% hits; AID 588855; also: potency is read from the fitted curve at half-maximal effect; % is scaled to controls: 0 for no effect and ±100 for the full control effect; nearly all actives have a fitted effect of over 65% in size
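TGF-beta reporter screen: HEPG2 CAGA-GFP, 1% FBS, 500 pg/mL TGF-beta final, 18 h; per-cell GFP summed per well; curves fitted and categorized by class.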
HepG2 tox = counter-screen for TGF-b inhibitors: cytotoxicity in HepG2 cells; HepG2 CAGA-GFP viability, ATP luminescence, 18 h; Potency, µM (highest dose often 46.1 µM), inactives show at the highest dose activity change, negative = cytotoxicity, actives largely listed as cytotoxic; 410,000 compounds, 0.76% hits; also: potency is read from the fitted curve at half-maximal effect
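HepG2 CAGA-GFP cells (1000/well, DMEM with 1% FBS) received compound, then TGF-beta at 500 pg/mL final, and were incubated 18 hours at 37 degrees C. Viability was read by CellTiter-Glo luminescence. Media-only wells were set as complete cell-killing and DMSO as no toxicity.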
ASM inhibitor = human S-ASM enzyme inhibition. Potency, µM (highest dose often 57.5 µM), for the others: at the top dose activity change, negative = inhibition, most hits filed as inhibitors. 340,000 compounds, 0.006% hits. P17405. placental ASM, HMU-PC fluorogenic substrate, 60 min; also: potency is read from the fitted curve at half-maximal effect
Target sequence (P17405 47-631 limits assumed): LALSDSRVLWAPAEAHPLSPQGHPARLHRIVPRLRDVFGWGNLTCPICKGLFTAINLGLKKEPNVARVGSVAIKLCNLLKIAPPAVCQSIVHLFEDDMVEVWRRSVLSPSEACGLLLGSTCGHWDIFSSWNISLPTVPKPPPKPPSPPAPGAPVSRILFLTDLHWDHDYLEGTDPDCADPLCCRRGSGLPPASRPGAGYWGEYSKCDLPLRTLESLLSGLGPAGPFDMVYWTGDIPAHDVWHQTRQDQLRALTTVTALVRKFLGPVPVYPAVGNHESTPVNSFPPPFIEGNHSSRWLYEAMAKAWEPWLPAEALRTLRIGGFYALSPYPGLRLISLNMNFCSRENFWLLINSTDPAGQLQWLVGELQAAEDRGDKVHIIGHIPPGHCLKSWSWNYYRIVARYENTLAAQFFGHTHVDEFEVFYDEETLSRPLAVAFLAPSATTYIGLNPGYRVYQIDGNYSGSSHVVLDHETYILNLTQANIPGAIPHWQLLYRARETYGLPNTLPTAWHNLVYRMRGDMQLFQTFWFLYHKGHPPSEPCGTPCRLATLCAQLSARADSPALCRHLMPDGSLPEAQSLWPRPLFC
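Steps: dispense placental human ASM, pin compound, wait 10 min at room temperature, add HMU-PC0 substrate at 9 uM final, incubate 60 min at 37 °C, add stop solution raising pH to 10, read fluorescence.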
* = called active by the depositor; i = inactive; ? = inconclusive; nt = not tested or not shown; [ ] = remark or other dose. Unless noted, calls follow the shape of the dose curve; as a rule, active = well fitted curve in the direction sought with a large enough effect; inconclusive = small, poorly fitted or top-dose-only effect, or another doubt; inactive = no such curve, though single readings can be large; an effect the other way counts as inactive or inconclusive.

SMILES	TDP1 cell noCPT	TDP1 cell CPT	IL-1B inflam inh	TGFb inhibitor	HepG2 tox	ASM inhibitor
CC(C)(C)c1ccc(-n2ncc3c2CCCC3NC(=O)c2cnccn2)cc1 (stereo not given)	9.2µM*	?	-82*	-5%	-51%	-3%
COc1ccc(C2C=C(c3ccccc3)Nc3nc(NS(=O)(=O)c4ccc(Cl)cc4)nn32)cc1 (stereo not given)	16µM*	?	nt	56%	-2%	nt
Cc1ccccc1OCCSc1nc2ccc(NC(=O)c3cccc(F)c3)cc2s1	12µM*	16µM*	nt	?	-76%	nt
CCOc1ccccc1N1C(=O)CC(Sc2n[nH]c(-c3ccccc3)n2)C1=O (stereo not given)	0.65µM*	0.65µM*	0	?	-42%	5%
NC(=O)C1CCN(c2nc(-c3ccccc3)nc3ccccc23)CC1	-21%	-20%	-54*	0%	-33%	0%
O=C(Nc1nc2n(n1)C(c1ccc(F)cc1)C=C(c1ccc(Cl)cc1)N2)c1ccc([N+](=O)[O-])cc1 (stereo not given)	5.2µM*	5.8µM*	nt	-19%	-32%	nt
C1CCN2CC3CC(CN4CCCC[C@@H]34)[C@H]2C1	?	-24%	19	6%	0%	-4%
CCCCN(CCCC)CCNC(=O)c1cc(-c2cccnc2)nc2ccc(S(=O)(=O)N3CCC(C)CC3)cc12	-2%	3.7µM*	nt	-2%	-12%	nt
COc1cc(C(=O)ON=C2C=C(C)C(=O)C(C)=C2)cc(OC)c1OC	16µM*	15µM*	-20	3%	-6%	4%
COc1cccc(/C=c2/[nH]c(=O)/c(=C\c3cccc(OC)c3OC)[nH]c2=O)c1OC	?	?	nt	7%	-3%	nt
CSc1cc(-c2ccco2)oc1C(=O)c1ccco1	-14%	4%	-24	?	-23%	12%
CCOC(=O)c1sc(NC(=O)Cc2ccccc2OC)nc1C	-25%	-7%	-9	-1%	0%	0%
COc1ccc(C)cc1Nc1nc(-c2ccccc2O)nc2ccccc12	-8%	-14%	10	5%	-11%	-13%
COc1ccc(CN(CCC(c2ccccc2)C2CCOC(C)(C)C2)C(C)=O)cc1 (stereo not given)	18µM*	?	?	?	-40%	2%
O=C(NC(c1ccccc1)c1ccc2ccccc2n1)C1CCN(Cc2ccc(Oc3ccccc3)cc2)CC1 (stereo not given)	?	?	?	?	-16%	nt
CC(C)(C)c1cc(CCC(=O)NCC2CCCO2)cc(C(C)(C)C)c1O (stereo not given)	-9%	-29%	0	-11%	-8%	4%
CCc1nc(NCC2CCCO2)c(C#N)c2c1COC(C)(C)C2 (stereo not given)	-10%	?	-17	12%	-21%	12%
CCN(CC)S(=O)(=O)c1ccc2c(c1)N(CC(=O)N1CCN(c3cccc(C)c3C)CC1)C(=O)CO2	15µM*	18µM*	nt	?	-9%	nt
CN(C)c1ccc(C(CNC(=O)c2ccc(C(C)(C)C)cc2)N2CCOCC2)cc1 (stereo not given)	21µM*	16µM*	nt	-13%	-32%	nt
COc1ccc(N2CCN(C(=O)CCc3c(C)nc4cc(-c5ccc(Cl)cc5)nn4c3C)CC2)cc1	-29%	2%	nt	0%	-18%	nt
O=C1C=C(O)c2ccccc2C1=O	-2%[9.04 µM]	?	nt	nt	nt	nt
O=C(Cn1c(=O)n(-c2ccccc2Cl)c(=O)c2sc3ccccc3c21)NC1CCCC1	-2%	-22%	nt	-2%	2%	nt
Cc1oc(-c2cccc(Br)c2)nc1Cn1c(=O)cc(-c2ccccc2)c2c(C)nn(C)c21	-17%	-2%	nt	-22%	-14%	nt
COc1cccc(NC(=O)CN2C(=O)CSc3ccc(S(=O)(=O)N4CCC(C)CC4)cc32)c1	?	?	-89*	?	-7%	-10%
